PubChem BioAssay (Tox21)
Results filed as inconclusive are left out. A call without a number means that no potency is given here. Activity calls are given as the source filed them. Unless noted, calls follow the shape of the dose curve; as a rule, active = well fitted inhibition curve with a large enough effect in the repeat runs; inconclusive = weak or mixed curves, or effect the other way; inactive = no such curve, though single readings can be large or run the other way.

Molecular target: Nuclear receptor ROR-gamma (Homo sapiens) (UniProt P51449)
Test: qHTS assay to identify small molecule antagonists of the retinoid-related orphan receptor gamma (ROR-gamma) signaling pathway (AID 1159521; also: nearly all actives have a fitted effect of over 50% in size; also: potency is read from the fitted curve at half-maximal effect)
Conditions: Tet-on RORgamma CHO cells, RORE-luciferase, 16 h; series mostly up to 92.4 µM
Method in brief: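 Cells were plated, rested 4 h at 37 C, exposed to compounds for 2 h, then given 1 uM final doxycycline hyclate to induce RORγ expression. After 16 h, ONE-Glo luminescence from the ROR response element reporter was measured.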

Row | Structure (SMILES) | Potency
1 | Cc1nc(C)c(C)nc1C | inactive
2 | Cc1cc(C)c(C)c(O)c1 | inactive
3 | Cc1ccc(S(=O)(=O)NC(=O)NC2CCCC2)cc1 | inactive
4 | OCCc1ccncc1 | inactive
5 | C=C(C)C(=O)OCCCCCCCCCCOC(=O)C(=C)C | inactive
6 | CCC1=C(C)CN(C(=O)NCCc2ccc(S(=O)(=O)NC(=O)NC3CCC(C)CC3)cc2)C1=O (stereo not drawn) | inactive
7 | Cc1ccc(Cl)c(OCC(O)CNC(C)(C)C)c1 (stereo not drawn) | inactive
8 | O=C(C1CCCCC1)N1CC(=O)N2CCCc3ccccc3C2C1 (stereo not drawn) | inactive
9 | N#CCCCC(C#N)CCC#N (stereo not drawn) | inactive
10 | C[C@H](CN1CCCC1)C(=O)c1ccc(C(F)(F)F)cc1 | inactive
11 | Clc1nc2ccccc2nc1Cl | inactive
12 | CC(C)NC(=O)c1ccccc1N | inactive
13 | CCCc1nc(C)c2c(=O)[nH]c(-c3cc(S(=O)(=O)N4CCN(CC)CC4)ccc3OCC)nn12 | inactive
14 | Cc1cccc(C)c1NC(=O)CN1CCCC1 | inactive
15 | CC(COc1ccccc1)NC(C)C(O)c1ccc(O)cc1 (stereo not drawn) | inactive
16 | NCCOCCOCCN | inactive
17 | C=CC(=O)OCCCCCCCCCC | inactive
18 | Nc1ccc(F)cc1F | inactive
19 | O=c1[nH]nc(-c2ccc([N+](=O)[O-])o2)o1 | inactive
20 | CCN(CC)CC(=O)OCC(=O)[C@@]1(O)CC[C@H]2[C@@H]3CCC4=CC(=O)CC[C@]4(C)[C@H]3[C@@H](O)C[C@@]21C | inactive

Row | Structure (SMILES) | Potency
21 | CCOC(OCC)OCC | inactive
22 | Cc1ccc2ccccc2c1[N+](=O)[O-] | inactive
23 | C=CC(C)CCC=C(C)C (stereo not drawn) | inactive
24 | COC(=O)/C=C/C(C)=C\C=C\C(C)=C\C=C\C=C(C)\C=C\C=C(C)\C=C\C(=O)O | inactive
25 | CO[C@@H]1COCC[C@@H]1N[C@@H]1CC[C@@](C(=O)N2CCc3ncc(C(F)(F)F)cc3C2)(C(C)C)C1 | inactive
26 | CCCC(=O)OCc1ccccc1 | inactive
27 | c1ccc(CCNc2nc(-c3ccccc3)cs2)cc1 | inactive
28 | C[C@]12CCC(=O)C=C1[C@@H]1C[C@@H]1[C@H]1[C@@H]3[C@@H]4C[C@@H]4[C@@]4(CCC(=O)O4)[C@@]3(C)CC[C@@H]12 | 7.5 µM (active)
29 | O=C(OC1C[C@H]2CC[C@@H](C1)[N+]21CCCC1)C(O)(c1ccccc1)c1ccccc1 (stereo partly drawn) | inactive
30 | N#Cc1ccc(CC(=O)c2cccc(C(F)(F)F)c2)cc1 | inactive
31 | CC(CC(C#N)(c1ccccc1)C(C)C)N(C)C (stereo not drawn) | inactive
32 | O=C(NC1CCN(CCc2c[nH]c3ccccc23)CC1)c1ccccc1 | inactive
33 | CCCCOC(=O)C(C)Oc1ccc(Oc2ccc(C(F)(F)F)cn2)cc1 (stereo not drawn) | inactive
34 | O=C(N[C@@H](Cc1ccccc1)[C@@H](O)C(=O)N1C[C@@H](O)[C@@H](O)C1)c1cc2cc(Cl)ccc2[nH]1 | inactive
35 | CC1(C)C(=O)NC(=O)N1CO | inactive
36 | CCOc1cc(OCC)c(C(C)=O)cc1OCC | inactive
37 | OCCOc1cccc(OCCO)c1 | inactive
38 | CC(C)=CCC/C(C)=C/C=N/O | inactive
39 | CC(=O)Nc1ccn(C2COC(COC(=O)c3ccccc3)O2)c(=O)n1 (stereo not drawn) | inactive

System: not listed separately
Test: qHTS assay to identify small molecule agonists of the AP-1 signaling pathway - cell viability counter screen (AID 1159525; calls by dose curve; also: nearly all actives have a fitted effect of over 55% in size)
Conditions: ME-180 AP-1-bla cells viability, ATP luminescence, 5 h; series mostly up to 76.8 µM
Method in brief: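 ME-180 AP-1-bla, 2500 cells/well, Opti-MEM + 0.5% dialyzed FBS; overnight 37 °C; cpd 15-pt titration, 5 h 37 °C; CellTiter-Glo 30 min RT; luminescence read; normalised to TOAB and DMSO controls.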

Row | Structure (SMILES) | outcome
40 | Cc1cc(C)c(C)c(O)c1 | inactive
41 | Cc1ccc(S(=O)(=O)NC(=O)NC2CCCC2)cc1 | inactive
42 | OCCc1ccncc1 | inactive
43 | Cc1ccc(Cl)c(OCC(O)CNC(C)(C)C)c1 (stereo not drawn) | inactive
44 | Cc1cccc(C)c1NC(=O)CN1CCCC1 | inactive
45 | CC(COc1ccccc1)NC(C)C(O)c1ccc(O)cc1 (stereo not drawn) | inactive
46 | C=CC(=O)OCCCCCCCCCC | inactive
47 | c1ccc(CCNc2nc(-c3ccccc3)cs2)cc1 | inactive
48 | O=C(OC1C[C@H]2CC[C@@H](C1)[N+]21CCCC1)C(O)(c1ccccc1)c1ccccc1 (stereo partly drawn) | inactive
49 | CC(CC(C#N)(c1ccccc1)C(C)C)N(C)C (stereo not drawn) | inactive
50 | O=C(NC1CCN(CCc2c[nH]c3ccccc23)CC1)c1ccccc1 | inactive

System: not listed separately
Test: qHTS assay to identify small molecule agonists of the AP-1 signaling pathway (AID 1159526; calls by dose curve)
Conditions: ME-180 (cervical carcinoma) AP-1-bla reporter, beta-lactamase FRET ratio, 5 h; series mostly up to 76.8 µM

Row | Structure (SMILES) | Potency
51 | Cc1nc(C)c(C)nc1C | inactive
52 | C=C(C)C(=O)OCCCCCCCCCCOC(=O)C(=C)C | inactive
53 | CCC1=C(C)CN(C(=O)NCCc2ccc(S(=O)(=O)NC(=O)NC3CCC(C)CC3)cc2)C1=O (stereo not drawn) | inactive
54 | O=C(C1CCCCC1)N1CC(=O)N2CCCc3ccccc3C2C1 (stereo not drawn) | inactive
55 | N#CCCCC(C#N)CCC#N (stereo not drawn) | inactive
56 | C[C@H](CN1CCCC1)C(=O)c1ccc(C(F)(F)F)cc1 | inactive
57 | Clc1nc2ccccc2nc1Cl | inactive
58 | CC(C)NC(=O)c1ccccc1N | inactive
59 | CCCc1nc(C)c2c(=O)[nH]c(-c3cc(S(=O)(=O)N4CCN(CC)CC4)ccc3OCC)nn12 | inactive
60 | NCCOCCOCCN | inactive
61 | Nc1ccc(F)cc1F | inactive
62 | O=c1[nH]nc(-c2ccc([N+](=O)[O-])o2)o1 | inactive
63 | CCN(CC)CC(=O)OCC(=O)[C@@]1(O)CC[C@H]2[C@@H]3CCC4=CC(=O)CC[C@]4(C)[C@H]3[C@@H](O)C[C@@]21C | inactive
64 | CCOC(OCC)OCC | inactive
65 | Cc1ccc2ccccc2c1[N+](=O)[O-] | inactive
66 | C=CC(C)CCC=C(C)C (stereo not drawn) | inactive
67 | COC(=O)/C=C/C(C)=C\C=C\C(C)=C\C=C\C=C(C)\C=C\C=C(C)\C=C\C(=O)O | inactive
68 | CO[C@@H]1COCC[C@@H]1N[C@@H]1CC[C@@](C(=O)N2CCc3ncc(C(F)(F)F)cc3C2)(C(C)C)C1 | inactive
69 | CCCC(=O)OCc1ccccc1 | inactive
70 | C[C@]12CCC(=O)C=C1[C@@H]1C[C@@H]1[C@H]1[C@@H]3[C@@H]4C[C@@H]4[C@@]4(CCC(=O)O4)[C@@]3(C)CC[C@@H]12 | inactive
71 | N#Cc1ccc(CC(=O)c2cccc(C(F)(F)F)c2)cc1 | inactive
72 | CCCCOC(=O)C(C)Oc1ccc(Oc2ccc(C(F)(F)F)cn2)cc1 (stereo not drawn) | inactive
73 | O=C(N[C@@H](Cc1ccccc1)[C@@H](O)C(=O)N1C[C@@H](O)[C@@H](O)C1)c1cc2cc(Cl)ccc2[nH]1 | inactive
74 | CC1(C)C(=O)NC(=O)N1CO | inactive
75 | CCOc1cc(OCC)c(C(C)=O)cc1OCC | inactive
76 | OCCOc1cccc(OCCO)c1 | inactive
77 | CC(C)=CCC/C(C)=C/C=N/O | inactive
78 | CC(=O)Nc1ccn(C2COC(COC(=O)c3ccccc3)O2)c(=O)n1 (stereo not drawn) | inactive
